PubChem BioAssay (EPA / NIEHS)
Inconclusive results are not listed. Active and inactive are the calls of the source. The calls were made as follows, unless noted: active = hit-call score of the fitted dose curve at least 0.9, where 1 is the maximum; inactive = score below 0.9.

What was measured:
[1] = CCTE_Harrill_HTTr_Viability_DMEM_6hr: (Pilot) CCTE's 6-hour Cell Viability Assessment for the High-Throughput Transcriptomics (HTTr) Platform, in MCF-7 cells cultured in DMEM + 10% fetal bovine serum, Harrill Lab (AID 2283973)
Summary of the method: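 Propidium iodide uptake imaged by high-content analysis after six hours of chemical treatment in an eight-concentration series. Cells: MCF-7 grown in DMEM with 10% fetal bovine serum; DMSO as baseline.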

[2] = CCTE_Harrill_HTTr_Viability_DMEM_12hr: (Pilot) CCTE's 12-hour Cell Viability Assessment for the High-Throughput Transcriptomics (HTTr) Platform, in MCF-7 cells cultured in DMEM + 10% fetal bovine serum, Harrill Lab (AID 2283974)
Summary of the method: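 Propidium iodide dye exclusion imaged by high-content microscopy after 12 h chemical exposure (eight concentrations) of MCF-7 cells grown in DMEM plus 10% FBS; values fitted in both directions relative to DMSO.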

[3] = CCTE_Harrill_HTTr_Viability_DMEM_24hr: (Pilot) CCTE's 24-hour Cell Viability Assessment for the High-Throughput Transcriptomics (HTTr) Platform, in MCF-7 cells cultured in DMEM + 10% fetal bovine serum, Harrill Lab (AID 2283975)
Summary of the method: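 Pilot study: propidium iodide dye exclusion, imaged by high content microscopy, after 24 h compound exposure (eight concentrations) in MCF-7 cultured in DMEM + 10% fetal bovine serum; DMSO served as negative control and baseline.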

[4] = CCTE_Harrill_HTTr_Viability_PRF_DMEM_6hr: (Pilot) CCTE's 6-hour Cell Viability Assessment for the High-Throughput Transcriptomics (HTTr) Platform, in MCF-7 cells cultured phenol red-free DMEM + 10% charcoal-stripped fetal bovine serum, Harrill Lab (AID 2283976)
Summary of the method: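 Membrane integrity by high-content imaging of propidium iodide uptake, six hours after dosing with eight concentrations. Cells: MCF-7 grown in phenol red-free DMEM plus 10% charcoal-stripped serum; DMSO serves as baseline for bidirectional fits.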

[5] = CCTE_Harrill_HTTr_Viability_PRF_DMEM_12hr: (Pilot) CCTE's 12-hour Cell Viability Assessment for the High-Throughput Transcriptomics (HTTr) Platform, in MCF-7 cells cultured in phenol red-free DMEM + 10% charcoal-stripped fetal bovine serum, Harrill Lab (AID 2283977)
Summary of the method: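 Membrane integrity was scored via propidium iodide dye exclusion imaging, fitted in both directions relative to DMSO. Compounds ran as eight-point dilutions for 12 hours on MCF-7 grown in phenol red-free DMEM plus 10% charcoal-stripped serum.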

[6] = CCTE_Harrill_HTTr_Viability_PRF_DMEM_24hr: (Pilot) CCTE's 24-hour Cell Viability Assessment for the High-Throughput Transcriptomics (HTTr) Platform, in MCF-7 cells cultured in phenol red-free DMEM + 10% charcoal-stripped fetal bovine serum, Harrill Lab (AID 2283980)
Summary of the method: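 Propidium iodide exclusion imaged at 24 h after dosing scores viability; cells were MCF-7 grown in phenol red-free DMEM plus 10% charcoal-stripped serum, tested in eight concentrations, fitted in both directions against DMSO.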

[7] = CCTE_Harrill_HTTr_Apoptosis_DMEM_6hr: (Pilot) CCTE's 6-hour Apoptosis Assessment for the High-Throughput Transcriptomics (HTTr) Platform, in MCF-7 cells cultured in DMEM + 10% fetal bovine serum, Harrill Lab (AID 2283981)
Summary of the method: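 MCF-7 cells grown in DMEM + 10% FBS were exposed for 6 hours to an eight-point dilution series. CellEvent Caspase 3/7 Green signal was imaged; activity fitted bidirectionally against DMSO.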

[8] = CCTE_Harrill_HTTr_Apoptosis_DMEM_12hr: (Pilot) CCTE's 12-hour Apoptosis Assessment for the High-Throughput Transcriptomics (HTTr) Platform, in MCF-7 cells cultured in DMEM + 10% fetal bovine serum, Harrill Lab (AID 2283982)
Summary of the method: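 Caspase-3/7 activity was measured by high-content imaging (CellEvent Caspase 3/7 Green) after a 12-hour exposure of MCF-7 cells grown in DMEM with 10% FBS. Eight-point concentration series, fitted bidirectionally against vehicle.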

[9] = CCTE_Harrill_HTTr_Apoptosis_DMEM_24hr: (Pilot) CCTE's 24-hour Apoptosis Assessment for the High-Throughput Transcriptomics (HTTr) Platform, in MCF-7 cells cultured in DMEM + 10% fetal bovine serum, Harrill Lab (AID 2283983)
Summary of the method: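 Caspase-3/7 activity read by high-content imaging (CellEvent Green reagent) 24 h after dosing. MCF-7 cells grown in DMEM with 10% FBS received an eight-point concentration series; fits were bidirectional versus DMSO.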

[10] = CCTE_Harrill_HTTr_Apoptosis_PRF_DMEM_6hr: (Pilot) CCTE's 6-hour Apoptosis Assessment for the High-Throughput Transcriptomics (HTTr) Platform, in MCF-7 cells cultured phenol red-free DMEM + 10% charcoal-stripped fetal bovine serum, Harrill Lab (AID 2283984)
Summary of the method: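 Caspase-3/7 activity (CellEvent Green) read by high-content imaging 6 h after dosing, eight concentrations. Cells: MCF-7, phenol red-free DMEM with 10% charcoal-stripped serum. Curves fit both directions against DMSO.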

THRB (gene 7068) [11] = molecular target: THRB (gene 7068) (UniProt P10828); assay: TOX21_TRB_BLA_Agonist_Followup_ratio: Tox21 Thyroid Hormone Receptor beta Agonism Beta-lactamase (BLA) Follow-Up Assay, Ratio (AID 2283954; active = hit-call score of the fitted dose curve at least 0.9, where 1 is the maximum)
Sequence of THRB (gene 7068) (P10828 whole entry, looked up, the tested form may be a part): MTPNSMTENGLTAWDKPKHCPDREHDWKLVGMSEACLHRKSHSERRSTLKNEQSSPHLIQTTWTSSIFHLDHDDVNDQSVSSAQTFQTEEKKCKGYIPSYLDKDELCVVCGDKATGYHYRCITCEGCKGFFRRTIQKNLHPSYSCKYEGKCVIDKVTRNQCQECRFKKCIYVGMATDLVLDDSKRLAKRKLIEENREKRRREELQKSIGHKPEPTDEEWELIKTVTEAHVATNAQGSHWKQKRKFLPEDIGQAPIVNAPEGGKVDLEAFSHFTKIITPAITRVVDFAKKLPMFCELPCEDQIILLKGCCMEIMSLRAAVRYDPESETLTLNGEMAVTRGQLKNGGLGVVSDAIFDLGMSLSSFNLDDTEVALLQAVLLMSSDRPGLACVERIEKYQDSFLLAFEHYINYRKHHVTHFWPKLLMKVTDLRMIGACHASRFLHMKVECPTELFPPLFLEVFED
Summary of the method: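 Agonist mode: compounds (11-point, triplicate) incubated 18 h with HEK293T cells carrying GAL4-DBD/human TRβ-LBD and UAS-β-lactamase. Blue/green (460/530 nm) FRET ratio read after 2 h CCF4-AM loading; CellTiter-Glo viability run in the same plates.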

THRB (gene 7068) [12] = molecular target: THRB (gene 7068) (UniProt P10828); assay: TOX21_TRB_COA_Agonist_Followup_ratio: Tox21 Thyroid Hormone Receptor beta Agonism through Coactivator Recruitment Follow-Up Assay, Ratio (AID 2283963)
Summary of the method: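 Agonism is measured as coactivator recruitment in a purified-protein TR-FRET format, using GST-TRβ LBD at 5.0 nM, fluorescein-SRC-2 peptide at 200 nM and Tb-labeled anti-GST antibody at 2 nM. Values are 520:495 nm ratios relative to DMSO (0%) and T3 (100%).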

[13] = molecular target: Retinoic acid receptor RXR-alpha (Homo sapiens) (UniProt P19793); assay: TOX21_TR_RXR_BLA_Agonist_Followup_ratio: Tox21 Thyroid Hormone Receptor beta Retinoid X Receptor alpha (RXRa) Agonism Beta-lactamase (BLA) Follow-Up Assay, Ratio (AID 2283968; active = hit-call score of the fitted dose curve at least 0.9, where 1 is the maximum)
Sequence of Retinoic acid receptor RXR-alpha (Homo sapiens) (P19793 whole entry, looked up): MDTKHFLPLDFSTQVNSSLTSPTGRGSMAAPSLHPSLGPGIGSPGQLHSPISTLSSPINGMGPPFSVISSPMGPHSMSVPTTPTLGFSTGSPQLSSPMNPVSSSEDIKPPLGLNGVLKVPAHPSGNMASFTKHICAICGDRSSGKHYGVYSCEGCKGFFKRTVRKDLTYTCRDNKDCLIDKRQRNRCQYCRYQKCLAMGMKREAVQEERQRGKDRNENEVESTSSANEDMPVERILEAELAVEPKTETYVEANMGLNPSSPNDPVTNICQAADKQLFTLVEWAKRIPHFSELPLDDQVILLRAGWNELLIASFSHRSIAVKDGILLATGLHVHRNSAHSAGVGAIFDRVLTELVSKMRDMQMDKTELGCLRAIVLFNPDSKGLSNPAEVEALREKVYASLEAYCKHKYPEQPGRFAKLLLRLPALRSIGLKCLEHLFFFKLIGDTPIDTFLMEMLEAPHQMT
Summary of the method: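 Agonism is scored as an increase in the 460:530 nm beta-lactamase substrate ratio over DMSO in RXRa-UAS-bla HEK293T cells exposed for 16 h to 11 compound concentrations.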

[14] = TOX21_TR_RXR_BLA_Agonist_Followup_viability: Viability Assessment in the Tox21 Thyroid Hormone Receptor beta Retinoid X Receptor alpha (RXRa) Agonism Beta-lactamase (BLA) Follow-Up Assay (AID 2283970; active = hit-call score of the fitted dose curve at least 0.9, where 1 is the maximum)
Summary of the method: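 Luminescent ATP read (CellTiter-Glo) after 16h exposure of RXRa-UAS-bla HEK293T cells at 37C/5% CO2. Activity normalized to DMSO; signal loss scored as reduced viability.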

THRA (gene 7067) = THRA (gene 7067) (UniProt P10827); assay: TOX21_TRA_COA_Antagonist_Followup_ratio: Tox21 Thyroid Hormone Receptor alpha Antagonism through Coactivator Recruitment Follow-Up Assay, Ratio (AID 2283953; active = hit-call score of the fitted dose curve at least 0.9, where 1 is the maximum)
Sequence of THRA (gene 7067) (P10827 whole entry, looked up, the tested form may be a part): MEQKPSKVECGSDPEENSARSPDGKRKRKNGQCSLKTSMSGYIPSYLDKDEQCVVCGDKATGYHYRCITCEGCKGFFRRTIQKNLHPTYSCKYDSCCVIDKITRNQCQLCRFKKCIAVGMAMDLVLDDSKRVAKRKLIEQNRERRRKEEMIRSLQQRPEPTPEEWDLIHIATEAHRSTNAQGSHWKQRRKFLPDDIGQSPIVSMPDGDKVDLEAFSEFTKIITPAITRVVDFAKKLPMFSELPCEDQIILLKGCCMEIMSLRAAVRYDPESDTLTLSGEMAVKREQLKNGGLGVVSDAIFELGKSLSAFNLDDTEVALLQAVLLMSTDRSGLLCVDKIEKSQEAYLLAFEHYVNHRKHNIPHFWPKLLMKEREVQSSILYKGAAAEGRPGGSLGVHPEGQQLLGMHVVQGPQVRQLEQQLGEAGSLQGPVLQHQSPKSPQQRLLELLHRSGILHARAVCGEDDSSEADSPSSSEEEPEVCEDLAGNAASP
Summary of the method: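 We measured antagonism of T3-type coactivator recruitment using a TR-FRET ratio (emission 520 and 495 nm) between a Tb-labelled anti-GST antibody on TRα LBD (2.5 nM) and SRC-2 peptide (200 nM). Activity was scaled between DMSO and T3 wells.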

THRB (gene 7068) [15] = molecular target: THRB (gene 7068) (UniProt P10828); assay: TOX21_TRB_BLA_Antagonist_Followup_ratio: Tox21 Thyroid Hormone Receptor beta Antagonism Beta-lactamase (BLA) Follow-Up Assay, Ratio (AID 2283958; active = hit-call score of the fitted dose curve at least 0.9, where 1 is the maximum)
Summary of the method: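 Using charcoal-stripped 2% FBS medium, human TRβ-LBD/GAL4 reporter HEK293T cells received test compounds for 18 h. The endpoint is the cleaved-to-uncleaved substrate ratio (460/530 nm).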

[16] = TOX21_TRB_BLA_Antagonist_Followup_viability: Viability Assessment in the Tox21 Thyroid Hormone Receptor beta Antagonism Beta-lactamase (BLA) Follow-Up Assay (AID 2283961; active = hit-call score of the fitted dose curve at least 0.9, where 1 is the maximum)
Summary of the method: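 HEK293T cells with GAL4-human TRβ LBD and UAS-bla reporter, 3,000 cells/well in 2% charcoal-stripped FBS medium; 11-point concentrations in triplicate, 18 h at 37C. Viability from ATP by CellTiter-Glo luminescence, 30 min RT, same plates.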

THRB (gene 7068) [17] = molecular target: THRB (gene 7068) (UniProt P10828); assay: TOX21_TRB_COA_Antagonist_Followup_ratio: Tox21 Thyroid Hormone Receptor beta Antagonism through Coactivator Recruitment Follow-Up Assay, Ratio (AID 2283967; active = hit-call score of the fitted dose curve at least 0.9, where 1 is the maximum)
Summary of the method: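 GST-TRb LBD 5.0 nM + 0.10% BSA, compound added; fluorescein-SRC-2 peptide 200 nM, Tb-anti-GST Ab 2 nM. TR-FRET, ex 340 / em 520:495 ratio. Norm: DMSO 0%, T3 100%.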

[18] = molecular target: Retinoic acid receptor RXR-alpha (Homo sapiens) (UniProt P19793); assay: TOX21_TR_RXR_BLA_Antagonist_Followup_ratio: Tox21 Thyroid Hormone Receptor beta Retinoid X Receptor alpha (RXRa) Antagonism Beta-lactamase (BLA) Follow-Up Assay, Ratio (AID 2283972; active = hit-call score of the fitted dose curve at least 0.9, where 1 is the maximum)
Summary of the method: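 RXRa-UAS-bla HEK293T cells, 2,500/well in phenol red-free DMEM with 2% charcoal-stripped FBS, 5 h attachment, then compounds (11 concentrations, triplicate) for 16 h at 37C; FRET-B/GCCF4-AM substrate 2 h RT; 460:530 nm ratio, loss of signal vs DMSO.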

[19] = TOX21_TR_RXR_BLA_Antagonist_Followup_viability: Viability Assessment in the Tox21 Thyroid Hormone Receptor beta Retinoid X Receptor alpha (RXRa) Antagonism Beta-lactamase (BLA) Follow-Up Assay (AID 2283979; active = hit-call score of the fitted dose curve at least 0.9, where 1 is the maximum)
Summary of the method: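 RXRa-bla HEK293T cells (2,500/well, phenol red-free DMEM, 2% charcoal-stripped FBS) were attached 5 h, then exposed to compounds at 11 concentrations in triplicate for 16 h at 37C. Viability measured by CellTiter-Glo ATP luminescence, bidirectional fitting versus DMSO.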

Measured: AC50

CC1(C)NC(=O)N(c2ccc([N+](=O)[O-])c(C(F)(F)F)c2)C1=O
inactive: [1] | [2] | [3] | [4] | [5] | [6] | [7] | [8] | [9] | [10]

O=C1O[C@H]([C@@H](O)CO)C(O)=C1O
inactive: THRB (gene 7068) [11] | THRB (gene 7068) [12] | [13]

O=C(O)Cc1cc(I)c(Oc2ccc(O)c(I)c2)c(I)c1
inactive: [14]

COc1cc(C(=O)NC2CCN(C)CC2)ccc1Nc1ncc2c(n1)N(C1CCCC1)CC(F)(F)C(=O)N2C
inactive: THRA (gene 7067) | THRB (gene 7068) [17] | [18]
active: THRB (gene 7068) [15] 3.69 µM | [16] 46.7 µM | [19] 26 µM
